Results filed as inconclusive are left out. Unmarked numbers belong to inactive results. Activity calls are given as the source filed them. The call rests on the fitted dose curve; in most records, active means well fitted cell-killing curve with a large enough effect; inconclusive means small, poorly fitted or top-dose-only effect; inactive means flat fitted curve, though single readings scatter.
Assay: qHTS of pediatric cancer cell lines to identify multiple opportunities for drug repurposing: Primary screen for DAOY cells (AID 1347090); further: nearly all actives have a fitted effect of over 55% in size
Conditions: DAOY medulloblastoma viability, CellTiter-Glo luminescence, 48 h; series mostly up to 46 µM; activity change, negative = cytotoxic: at the top concentration
Description: Drug repurposing or repositioning has been offered as a strategy for drug development in oncology programs. This approach has special potential for childhood cancers and other rare or orphan diseases, where the expected return on new drug development has been a disincentive to pharmaceuticals.
In this project we exploit the poly-pharmacology of drugs to discover new indications via phenotypic screening of a panel of 19 well-characterized cell lines derived from solid tumors seen in children and adolescents. The goal is to identify approved drugs with previously unrecognized anticancer properties that has the potential to reveal new mechanisms and biological processes involved in carcinogenesis or drug resistance. We employed a titration-based paradigm (quantitative high-throughput screening or qHTS), where all compounds were tested at multiple concentrations for their effect on cell viability. Concentration-response curves (CRCs) were derived directly from the primary screen, and both potency and efficacy values were used to identify compounds with robust bioactivity profiles. We screened the NIH Chemical Genomics Center (NCGC) Pharmaceutical Collection (NPC) and Mechanism Interrogation Plate (MIPE) small molecule collections of approved and investigational compounds against these cell lines; and measured metabolically active cells after 48 hours of compound treatment as a proxy for cell viability.
Assay Submitter: Nathalia J. Martinez, National Center for Advancing Translational Sciences, National Institutes of Health, Rockville, MD, USA; email: natalia.martinez@nih.gov
[1] Shen, M et al. Quantitative high-throughput phenotypic screening of pediatric cancer cell lines identifies multiple opportunities for drug repurposing. Oncotarget 2017 Dec 19;9(4):4758-4772. PMID 29435139.
The cells were obtained from University of North Carolina (UNC), Pediatric Preclinical Testing Program (PPT), and Coriell Institute (CI).
qHTS cell viability assay:
Cells were assayed in growth media at a density of 500-1,000 cells/well. Five microliters of cells were dispensed into 1,536-well, white, solid-bottom, TC-treated plates (Greiner Bio One) using a multidrop dispenser and incubated at 37 degrees C, 5% CO2, under a humidified atmosphere for 5 hours. Twenty-three nanoliters of compounds and controls (neutral control DMSO or positive control bortezomib at final concentration of 2.3 µM) were subsequently transferred by Kalypsys pintool. For primary screens, the MIPE collection was tested at 11-point dilutions (final concentrations range from 0.78 nM to 46 µM) and the NPC collection at 8-point dilutions (final concentrations range from 0.59 nM to 46 µM). Compounds tested in follow-up screens were assayed at 11-point dilutions. Cells were incubated for 48 hours, followed by addition of 3 uL of CellTiter-Glo (Promega). After a 15 min incubation at room temperature, samples were analyzed for luminescence intensity using a ViewLux High-throughput CCD imager equipped with clear filters.
Potency means the concentration at half of the fitted maximal effect.

Row | SMILES | activity change, negative = cytotoxic | Potency
1 | CC(C)(C)NCC(O)COc1cccc2c1C[C@H](O)[C@H](O)C2 (stereo not given in full) | 6.93% | 
2 | CC(=O)NCCCCCC(=O)O | -4.07% | 
3 | CN1CCN(c2cc3c(cc2F)c(=O)c(C(=O)O)cn3-c2ccc(F)cc2)CC1 | -7.66% | 
4 | CN(C)CCC[C@@]1(c2ccc(F)cc2)OCc2cc(C#N)ccc21 | 4.31% | 
5 | O=C(NC1CCN(CCc2c[nH]c3ccccc23)CC1)c1ccccc1 | 0.259% | 
6 | CN1CCN(CCC(=O)N2c3ccccc3Sc3ccc(C(F)(F)F)cc32)CC1 | -17.1% | 
7 | CC1(C)OC[C@@H]2O[C@@]3(C(=O)O)OC(C)(C)O[C@H]3[C@@H]2O1 | 5.22% | 
8 | C#C[C@]1(O)CC[C@H]2[C@@H]3CCC4=Cc5oncc5C[C@]4(C)[C@H]3CC[C@@]21C | -9.4% | 
9 | COc1cc(NS(=O)(=O)c2ccc(N)cc2)ncn1 | -2.61% | 
10 | FC1(F)C(F)(F)C(F)(F)C2(F)C(F)(F)C(F)(F)C(F)(F)C(F)(F)C2(F)C1(F)F (stereo not given) | 3.27% | 
11 | CCOc1ccccc1OCCN[C@H](C)Cc1ccc(OC)c(S(N)(=O)=O)c1 | 16.5% | 
12 | NCc1ccccc1Sc1ccccc1CO | 6.74% | 
13 | Cc1cn([C@H]2C[C@H](F)[C@@H](CO)O2)c(=O)[nH]c1=O | 9.47% | 
14 | NCCNC(=O)c1ccc(Cl)cn1 | 3.43% | 
15 | COc1cc(C)nc(-n2nc(C)cc2OC)n1 | 10.8% | 
16 | O=C(Nc1cccc(C2=NCCN2)c1)Nc1cccc(C2=NCCN2)c1 | -13.3% [at 16.1 µM] | 
17 | CCCCNC(=O)NS(=O)(=O)c1ccc(N)cc1 | 6.59% | 
18 | OC(C#CCN1CCCC1)(c1ccccc1)c1ccccc1 | 3.48% | 
19 | O=[N+]([O-])c1cccc(S(=O)(=O)NCCNS(=O)(=O)c2cccc([N+](=O)[O-])c2)c1 | -12.8% | 
20 | COc1ccc(/C=N/NC(=O)c2ccncc2)cc1OC | 6.32% | 

Row | SMILES | activity change, negative = cytotoxic | Potency
21 | Oc1ccccc1C=NCc1ccccc1 | 3.84% | 
22 | CC(C)n1c(/C=C/[C@@H](O)C[C@@H](O)CC(=O)O)c(-c2ccc(F)cc2)c2ccccc21 |  | 1.33 µM (active)
23 | C/C=C/c1ccc(O)c(OC)c1 | -1.32% | 
24 | N#CCC(=O)NN | 4.95% | 
25 | CC(=C(CCOC(=O)C(C)C)SSC(CCOC(=O)C(C)C)=C(C)N(C=O)Cc1cnc(C)nc1N)N(C=O)Cc1cnc(C)nc1N | 5.37% | 
26 | O=C(Nc1ncc([N+](=O)[O-])s1)c1cccs1 |  | 16.8 µM (active)
27 | CC(=O)Nc1ccc(OCC(O)CNC(C)C)cc1 (stereo not given) | -23.5% | 
28 | O=C(NCCc1c[nH]c2ccccc12)c1cccnc1 | 7.94% | 
29 | CC(=O)Nc1ccc(CC(=O)O)cc1 | 0.307% | 
30 | CC(C)Nc1cccnc1N1CCN(C(=O)c2cc3cc(NS(C)(=O)=O)ccc3[nH]2)CC1 | -6.67% | 
31 | Cc1ccc(O)c([C@H](CCN(C(C)C)C(C)C)c2ccccc2)c1 | -2.66% | 
32 | CCN(CC)CCOC(=O)C(Cc1cccc2ccccc12)CC1CCCO1 (stereo not given) | -8.78% | 
33 | CC(=O)OCC1=C(C(=O)O)N2C(=O)[C@@H](NC(=O)CSc3ccncc3)[C@H]2SC1 | 3.94% | 
34 | CCCCCCCCCCCCSCCOCCO | 12.3% | 
35 | O=C1OC2(c3ccccc31)c1cc(Br)c(O)c(Br)c1Oc1c2cc(Br)c(O)c1Br | -15.6% | 
36 | O=C1OC(CN2CCOCC2)CN1/N=C/c1ccc([N+](=O)[O-])o1 (stereo not given) | -6.81% | 
37 | Cc1ccccc1OCC(O)CO (stereo not given) | 0.868% | 
38 | OC[C@H]1O[C@@H](Oc2ccc(O)cc2)[C@H](O)[C@@H](O)[C@@H]1O | 2.67% | 
39 | C=C[C@@]1(C)CC(=O)[C@]2(O)[C@@]3(C)[C@@H](O)CCC(C)(C)[C@@H]3[C@H](O)[C@H](OC(C)=O)[C@@]2(C)O1 | -17.6% | 
40 | CCCCCCCCCCCCCCCC(=O)O | 5.85% | 
